Consider 22 molecules from PubChem BioAssay (NCI).

Holding throughout (assay): NCI-60 one-dose screen, 48 h (100 = growth as untreated, 0 = no growth, -100 = all killed)
What all share (settings): 10 µM unless noted

The test system of assay [1] is DU-145 prostate.
Assay [2] deals with MALME-3M melanoma.
The subject of assay [3] is MDA-MB-231 breast.
For assay [4], the system named is RXF 393 renal.
In assay [5] the test system is SF-268 CNS.
Assay [6] concerns SF-295 CNS.
Assay [7] relates to SF-539 CNS.
In assay [8] the test system is UACC-257 melanoma.
In assay [9] the test system is M14 melanoma.
Assay [10] has as its system K-562 leukemia.

“And” between values parts separate entries of the source, which are not always exact repeats. Equal values may be shown once. Compounds without any hit were thinned out: in the full panel of roughly 83,000, 20% have a hit.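 Single-dose data. Exposure time 48 hours. Values below 10 considered active.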 The source made the active and inactive calls.

For the molecule `C=C1C(=O)O[C@H]2[C@H]1CC/C(COC(=O)NC1CCC(O)CC1)=C\CC[C@@]1(C)O[C@@H]21` (some centres undefined), the growth is 38.7% (inactive) and 28.8% (inactive) in [1]; 72.6% (inactive) and 64.5% (inactive) in [2]; 60.8% (inactive) and 62.4% (inactive) in assay [3]; 54% (inactive) and 53.2% (inactive) in assay [4]; 93.2% (inactive) and 91.5% (inactive) in assay [5]; 96.6% (inactive) and 95.7% (inactive) in [6]. Besides, the growth in assay [7] was 71.9% (inactive) and 63.2% (inactive); in assay [8] it was 65.6% (inactive) and 69.1% (inactive); in [9] it was 85.4% (inactive) and 71.4% (inactive).

In the case of `COc1cc2nc(N3CCC[C@@H](NC(=O)C4COc5ccccc5O4)C3)nc(N)c2cc1OC` (some centres undefined), the growth in assay [1] is 107% (inactive) and 108% (inactive); in [10] it was 97.1% (inactive) and 94.1% (inactive); in assay [2] it was 101% (inactive) and 109% (inactive); in [3], 104% (inactive) and 106% (inactive); in [4] it was 105% (inactive) and 88.6% (inactive); in assay [5] it was 105% (inactive) and 103% (inactive). For the same molecule, the growth in assay [7] was 104% (inactive) and 101% (inactive); in assay [8], 93.5% (inactive) and 92% (inactive); in assay [9] it was 105% (inactive) and 101% (inactive).

Turning to `c1ccc(N(c2ccccc2)c2ccccc2)cc1`, the growth in [1] is 113% (inactive); in assay [2], 93.8% (inactive); in [3], 120% (inactive); in assay [4], 122% (inactive); in assay [5] it was 106% (inactive); in assay [6], 92% (inactive). Also, the results for the growth in assay [7], in assay [8] and in assay [9] were 104% (inactive), 104% (inactive) and 100% (inactive), respectively.

On to `CCOC(=O)c1sc(N)nc1-c1ccccc1`, for which the growth in assay [1] was 113% (inactive); in assay [10] it was 96% (inactive); in assay [2], 120% (inactive); in assay [3], 117% (inactive); in assay [4], 102% (inactive); in assay [5] it was 108% (inactive). Also, the growth in [7] is 88.4% (inactive); in [8], 98.1% (inactive); in assay [9] it was 99.7% (inactive).

In the case of `COC(=O)c1nc(N)nc(C(=O)OC)c1C(=O)c1ccc(OC)cc1`, the growth in assay [1] is 97.2% (inactive) and 48.2% (inactive); in assay [10], 102% (inactive) and 52% (inactive); in assay [2], 100% (inactive) and 50.4% (inactive); in assay [3], 107% (inactive) and 53.8% (inactive); in [4], 103% (inactive) and 9.98% (active); in assay [5] it was 97.9% (inactive) and 92.8% (inactive). Further, the growth was 108% (inactive) and 102% (inactive) in [6]; 97.4% (inactive) and 59.8% (inactive) in assay [7]; 100% (inactive) and 86.7% (inactive) in assay [8]; 108% (inactive) and 48.5% (inactive) in assay [9].

Consider `CC12CCC(CC1)C(C)(C)O2`, for which the growth is 110% (inactive) in assay [1]; 101% (inactive) in assay [2]; 100% (inactive) in [3]; 117% (inactive) in assay [4]; 119% (inactive) in assay [5]; 91% (inactive) in assay [6]. In addition, the growth in [7] is 103% (inactive); in assay [8], 108% (inactive); in assay [9], 99.7% (inactive).

On to `O=CC(O)C(O)C(O)CO` (centres undefined), for which the growth in [1] is 107% (inactive) and 108% (inactive); in [10] it was 114% (inactive) and 99.3% (inactive); in assay [2], 122% (inactive); in assay [3] it was 92.5% (inactive) and 125% (inactive); in assay [4], 104% (inactive); in [5] it was 107% (inactive) and 100% (inactive). For the same molecule, the growth in [6] is 121% (inactive); in [7], 88.1% (inactive) and 111% (inactive); in assay [8] it was 106% (inactive); in assay [9] it was 113% (inactive) and 98% (inactive).

Turning to `CCN(CC)C(=O)c1cccnc1`, the growth in assay [1] was 119% (inactive); in assay [2] it was 104% (inactive); in assay [3] it was 106% (inactive); in [4], 123% (inactive); in assay [5], 108% (inactive); in [6] it was 99.8% (inactive). Also, the growth in assay [7] was 99.8% (inactive); in assay [8] it was 101% (inactive); in assay [9], 103% (inactive).

On to `COc1cc(C(=O)N/N=C/c2ccc(N(C)C)cc2)cc(OC)c1OC`, for which the growth is 0.807% (active) in assay [1]; 14% (inactive) in [10]; 30.2% (inactive) in assay [3]; 26.4% (inactive) in [4]; 57.6% (inactive) in [5]; 19.1% (inactive) in assay [6]. Further, the growth in assay [7] is 14.1% (inactive); in assay [8], 43.2% (inactive).

With `CC(O)Cn1cnc2c1c(=O)n(C)c(=O)n2C` (centres undefined), the growth is 110% (inactive) in assay [2]; 95.5% (inactive) in assay [3]; 99.3% (inactive) in assay [4]; 103% (inactive) in assay [5]; 109% (inactive) in [6]; 93.7% (inactive) in assay [7]. For the same molecule, the growth in [8] is 106% (inactive).

With `CCC(=O)C(CC)c1cccc(OC)c1` (centres undefined), the growth in assay [1] is 114% (inactive); in assay [2], 101% (inactive); in assay [3], 111% (inactive); in assay [4] it was 107% (inactive); in [5], 120% (inactive); in assay [6], 100% (inactive). In addition, the figures for the growth in [7], in [8] and in [9] were 115% (inactive), 100% (inactive) and 101% (inactive), respectively.

Regarding `Nc1ccc2ccc(N)cc2c1`, the growth in [1] was 96.1% (inactive); in [10], 57.3% (inactive); in assay [2] it was 33.1% (inactive); in [3], 62.1% (inactive); in assay [4], 88.1% (inactive); in assay [5], 84.3% (inactive). The growth is 72.1% (inactive) in assay [6], 107% (inactive) in assay [7] and 84.1% (inactive) in assay [9].

For `Nc1ccc2[nH]c(-c3ccccc3)cc(=O)c2c1`, the growth is 101% (inactive) in assay [1]; 80.4% (inactive) in [2]; 100% (inactive) in [3]; 89.9% (inactive) in [4]; 90.7% (inactive) in assay [5]; 93.5% (inactive) in assay [6]. For the same molecule, the results for the growth in assay [7], in assay [8] and in [9] were 88.5% (inactive), 79.8% (inactive) and 70.6% (inactive), respectively.

As to `O=C(CCc1ccc(O)cc1)N/N=C/c1cc(Br)ccc1O`, the growth in assay [1] is 63.2% (inactive); in assay [10], 15.4% (inactive); in assay [2] it was 87.1% (inactive); in assay [3], 59.7% (inactive); in assay [4], 76.6% (inactive); in assay [5], 48.3% (inactive). Besides, the growth in assay [7] was 39.9% (inactive); in assay [8] it was 55.5% (inactive); in [9], 39.9% (inactive).

On to `CN1CCN(CCC=C2c3ccccc3Sc3ccc(S(=O)(=O)N(C)C)cc32)CC1`, for which the growth is 88.1% (inactive) and 101% (inactive) in assay [1]; 1.04% (active) and -15.5% (active) in assay [10]; -13.1% (active) and 40.5% (inactive) in [2]; 42.8% (inactive) and 69.3% (inactive) in [3]; 30.4% (inactive) and 60% (inactive) in assay [4]; -83.1% (active) and -57.7% (active) in [8].

Take `OC(CSc1ccccc1)CN1CCN(c2cccc(Cl)c2)CC1` (centres undefined): the growth in assay [1] is 116% (inactive) and 105% (inactive); in assay [10] it was 84% (inactive) and 97% (inactive); in assay [3], 96.6% (inactive) and 96.3% (inactive); in assay [4], 106% (inactive) and 93.8% (inactive); in [5], 100% (inactive) and 99.1% (inactive); in [6], 110% (inactive) and 105% (inactive). The growth in [7] is 113% (inactive) and 105% (inactive); in [8] it was 93.6% (inactive) and 95% (inactive); in [9] it was 100% (inactive) and 93.8% (inactive).

Regarding `CN(C)c1ccc(/C=C(\C#N)c2ccccc2)cc1`, the growth in assay [1] is 15.7% (inactive) and 38.1% (inactive); in assay [10], 11.3% (inactive) and 14% (inactive) and 23.9% (inactive); in assay [2], 53.7% (inactive) and 51.2% (inactive) and 57.3% (inactive); in assay [3] it was 55.7% (inactive) and 50.3% (inactive) and 48.9% (inactive); in assay [4], -6.38% (active) and -3.64% (active); in assay [5] it was 43.5% (inactive) and 61.1% (inactive) and 56% (inactive). The growth is -18.9% (active) and 23.5% (inactive) and 17% (inactive) in assay [6]; -2.9% (active) and -3.11% (active) and -13.1% (active) in assay [7]; 20.1% (inactive) and 66.6% (inactive) and 56.6% (inactive) in assay [8]; 19.1% (inactive) and 30.2% (inactive) and 24% (inactive) in assay [9].

Consider `CC1=C(/C=C/C(C)=C/C=C/C(C)=C/C(=O)Nc2ccc(O)cc2)C(C)(C)CCC1`, for which the growth in [1] is 68.4% (inactive); in assay [2], 76.1% (inactive); in [3], 54.5% (inactive); in assay [4] it was 60.8% (inactive); in [5], 60.8% (inactive); in assay [6], 4.64% (active). The results for the growth in assay [7], in assay [8] and in assay [9] were -32.7% (active), 76.7% (inactive) and 53.5% (inactive), respectively.

In the case of `CNC(=O)c1cccnc1`, the growth in [1] is 116% (inactive); in assay [2], 86.8% (inactive); in assay [3], 102% (inactive); in assay [4] it was 114% (inactive); in assay [5] it was 103% (inactive); in assay [6], 100% (inactive). Moreover, the figures for the growth in assay [7], in assay [8] and in assay [9] were 100% (inactive), 92.4% (inactive) and 104% (inactive), respectively.

Consider `CCC(C)C1(C2CCCC2)NC(=O)NC1=O` (centres undefined), for which the growth was 121% (inactive) in [1]; 99.3% (inactive) in [10]; 114% (inactive) in assay [2]; 101% (inactive) and 94.3% (inactive) in [3]; 106% (inactive) and 127% (inactive) in assay [4]; 103% (inactive) and 107% (inactive) in assay [5]. Besides, the growth is 117% (inactive) and 93.9% (inactive) in [6]; 104% (inactive) and 96.6% (inactive) in assay [7]; 94.9% (inactive) and 101% (inactive) in assay [8]; 98.4% (inactive) and 106% (inactive) in [9].

With `CCCCCCCCCCCCOc1ccccc1C=O`, the growth in assay [1] is 111% (inactive); in assay [10] it was 83.7% (inactive); in assay [3] it was 102% (inactive); in assay [4], 110% (inactive); in assay [5], 97.5% (inactive); in assay [6], 99% (inactive). Further, the growth is 102% (inactive) in [7] and 96.8% (inactive) in assay [8].

`COc1ccc2ccccc2c1/C=N/N1CCCCC1`: the growth was 108% (inactive) in [1]; 91.5% (inactive) in assay [10]; 99.4% (inactive) in assay [3]; 100% (inactive) in assay [4]; 96.4% (inactive) in assay [6]; 89.5% (inactive) in [7]. For the same molecule, the growth in [8] was 99.7% (inactive); in assay [9], 108% (inactive).
